According to PubChem BioAssay (NCI):
Compounds without any hit were thinned out: in the full panel of roughly 79,000, 15% have a hit. Values without a mark were called inactive. Active and inactive are the calls of the source. No stated cut-off is given here; in the data, active means growth inhibition above about 70%; inactive means the rest.

Legend:
[1] = NCI Yeast Anticancer Drug Screen. Data for the rad50 strain (AID 155);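 further: 0% = growth of vehicle-only cultures of the same strain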; settings: S. cerevisiae rad50 strain growth inhibition, hits give high values
Method in brief: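 Yeast carrying a defined DNA repair defect were exposed to test compounds, and growth was compared with vehicle-treated controls to give percent inhibition.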

[2] = NCI Yeast Anticancer Drug Screen. Data for the mec2-1 strain (AID 157); settings: S. cerevisiae mec2-1 strain, hits give high values
Method in brief: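 Using mec2-1 yeast: add compound, measure growth, express inhibition versus vehicle-treated cultures.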

[3] = NCI Yeast Anticancer Drug Screen. Data for the sgs1 mgt1 strain (AID 161);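 further: 0% = growth of cultures given vehicle only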; settings: S. cerevisiae sgs1 mgt1 strain, hits give high values
Method in brief: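 Compounds are added to genetically altered yeast, and growth is compared with cultures given vehicle alone to give percent inhibition.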

[4] = NCI Yeast Anticancer Drug Screen. Data for the cln2 rad14 strain (AID 165);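 further: 0% = growth equal to vehicle treated cultures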; settings: S. cerevisiae cln2 rad14 strain, hits give high values
Method in brief: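 Yeast strain cln2 rad14, bearing defects in cell cycle control and DNA repair, serves as the test system; values reflect growth inhibition compared with vehicle.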

[5] = NCI Yeast Anticancer Drug Screen. Data for the bub3 strain (AID 167); settings: S. cerevisiae bub3 mutant strain, hits give high values
Method in brief: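 Compounds were applied to a genetically altered yeast strain carrying a cell-cycle control defect. Growth inhibition was scored against vehicle-treated controls.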

[6] = NCI Yeast Anticancer Drug Screen. Data for the mlh1 rad18 strain (AID 175); settings: S. cerevisiae mlh1 rad18 strain growth inhibition, hits give high values
Method in brief: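 Steps: expose repair-defective yeast to compound; measure growth; express inhibition against vehicle-treated controls.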

[7] = at 5.0 µM (retest, dose inferred, filed as 0.5)
[8] = at 50.0 µM (retest, dose inferred, filed as 5.0)

Structure (SMILES)	growth inhibition [1, 7] [%]	growth inhibition [1, 8]	growth inhibition ([1]; at 50.0 µM)	growth inhibition [2, 7] [%]	growth inhibition [2, 8]	growth inhibition ([2]; at 50.0 µM)	growth inhibition [3, 7] [%]	growth inhibition [3, 8]	growth inhibition ([3]; at 50.0 µM)	growth inhibition [4, 7] [%]	growth inhibition [4, 8]	growth inhibition ([4]; at 50.0 µM)	growth inhibition [5, 7] [%]	growth inhibition [5, 8]	growth inhibition ([5]; at 50.0 µM)	growth inhibition [6, 7] [%]	growth inhibition [6, 8]	growth inhibition ([6]; at 50.0 µM)
O=C(Nc1ccc(F)c([N+](=O)[O-])c1)NC(Cc1ccccc1)c1ccccc1 (configuration not stated)	-11	86% (active)	91.6% (active)	-2	93% (active)	94.2% (active)	12	92% (active)	94.2% (active)	2	92% (active)	88.9% (active)	-4	92% (active)	81.8% (active)	26	91% (active)	93.1% (active)
O/N=C(/C[n+]1csc2ccccc21)c1ccccc1	-6	82% (active)	35.3%	-8	34%	79.5% (active)	-9	87% (active)	73.7% (active)	-6	32%	37%	12	76% (active)	76.8% (active)	1	88% (active)	48%
CC(C)(CCBr)[N+](=O)[O-]	-151	-161%	0.55%	-47	-54%	16%	-61	-62%	8.35%	-52	-68%	43.9%	-75	-84%	5.85%	-225	-127%	0.35%
CCCCC(CC)(CCC)CCN (configuration not stated)	1	93% (active)	1.65%	1	65%	1.75%	1	30%	16.6%	4	36%	32%	-3	67%	-5.95%	-1	83% (active)	31.4%
CC1=C(C(=O)Nc2ccccc2)C(c2ccccc2F)C(C(=O)Nc2ccccc2)=C(C)N1	-3	27%	48.4%	-4	11%	44%	-4	17%	31.3%	0	37%	-19.1%	-2	28%	11.6%	-5	47%	50.5%
Cc1cc(N(CCOS(C)(=O)=O)CCOS(C)(=O)=O)ccc1C=Nc1ccc(-c2csc(-c3ccc(Cl)cc3)n2)cc1	22	93% (active)	93.9% (active)	17	96% (active)	97% (active)	18	93% (active)	96.4% (active)	4	93% (active)	87.7% (active)	-2	88% (active)	90.3% (active)	57	95% (active)	94.9% (active)
CC(=O)O[C@]1(C(C)=O)CC[C@H]2[C@@H]3C[C@H](C)C4=CC(=O)NCC[C@]4(C)[C@H]3CC[C@@]21C	0	87% (active)	93.2% (active)	20	91% (active)	94.6% (active)	-20	90% (active)	88% (active)	6	81% (active)	90.1% (active)	14	92% (active)	92% (active)	6	90% (active)	94.5% (active)
CC(C)CC(CC(C)C)OP(=O)(O)OC(CC(C)C)CC(C)C	7	76% (active)	80.1% (active)	11	72% (active)	82.5% (active)	9	71% (active)	77.2% (active)	13	78% (active)	85% (active)	9	78% (active)	70.5% (active)	9	82% (active)	79.3% (active)
Cc1ccc(S(=O)(=O)Nc2ccc3c(c2)Cc2cc([N+](=O)[O-])ccc2-3)cc1	45	60%	78% (active)	24	58%	45.8%	42	62%	67.2%	45	52%	48.3%	57	63%	59.2%	58	69%	81.3% (active)
